# Sampled rows, rich in hits. Any-hit rate of the full collection: about 1.9%.
# sEH act: soluble epoxide hydrolase (human) activation; P34913; purified human sEH enzymatic activity, activator screen; activation, % at 2 µM; 0.04% of 91,000 active; in the data active = activation above about 37%
# Target sequence (P34913 whole entry, looked up): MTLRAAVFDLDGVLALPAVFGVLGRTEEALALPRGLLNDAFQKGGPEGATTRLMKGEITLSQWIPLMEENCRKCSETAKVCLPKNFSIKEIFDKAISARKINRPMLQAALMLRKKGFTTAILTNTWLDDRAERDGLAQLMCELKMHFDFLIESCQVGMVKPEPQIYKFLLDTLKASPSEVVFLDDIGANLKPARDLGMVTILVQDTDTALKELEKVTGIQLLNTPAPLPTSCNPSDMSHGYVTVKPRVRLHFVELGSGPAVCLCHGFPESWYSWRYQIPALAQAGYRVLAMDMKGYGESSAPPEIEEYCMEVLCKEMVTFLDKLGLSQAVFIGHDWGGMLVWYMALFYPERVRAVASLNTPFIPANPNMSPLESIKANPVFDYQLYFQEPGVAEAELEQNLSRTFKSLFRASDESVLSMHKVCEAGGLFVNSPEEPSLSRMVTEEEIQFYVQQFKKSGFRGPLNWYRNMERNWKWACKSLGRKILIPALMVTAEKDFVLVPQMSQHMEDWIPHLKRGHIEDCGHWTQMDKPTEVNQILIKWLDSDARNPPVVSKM
# sEH inh: inhibitors of human soluble epoxide hydrolase; recombinant human sEH enzymatic activity assay; inhibition, % at 2 µM; 0.34% of 91,000 active; AID 707; in the data active = inhibition above about 80%
# Measles CPE: protection of cells from measles virus; Measles virus-infected cells, CPE protection, absorbance; protection (pct of control), % at 4 µM; 1.5% of 140,000 active; AID 841; in the data active = protection mostly above about 24%, no sharp cut-off; inactive = mostly below about 26%
# SDO1 yeast rescue: restores growth of sdo1-depleted yeast; S. cerevisiae sdo1-depleted JHY4D growth rescue, OD600 30 h; stronger effect = higher value; pdr5 snq2 efflux-pump mutant strain; z-score at 10 µM; 0.21% of 140,000 active; AID 817;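 active = z-score above 3 at both the 24 hr and the 30 hr optical density reads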;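 note: z-score against mean and SD of all compound wells on the same plate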
# Starred values were filed as active, the others as inactive; . = not tested or not shown.
SMILES,sEH act,sEH inh,Measles CPE,SDO1 yeast rescue
CCN(CCCNC(=O)C1CCN(S(=O)(=O)N2CCC3(CC2)OCCO3)CC1)c1ccccc1,-90.3,90.3*,4.2,1.52
CCCCn1c(SCC(=O)Nc2ccc(OC)cc2)nc2ccc(N3CCOCC3)cc2c1=O,9.3,-9.2,53.2*,-1.93
CCCCCc1c(O)c2ccccc2[nH]c1=O,5.2,-7.4,35.6*,0.21
COc1ccc(C(=O)/C=C/c2ccc(O)cc2)c(O)c1CC=C(C)C,.,.,25.1*,-1.33
CCCCOC(=O)Nc1ccccc1C(=O)N1CCCC1,.,.,2.9,0.15
CCN(CC)CCCNc1oc(-c2ccc(OC)c(OC)c2)nc1C#N,-1.5,4.7,44.6*,-0.02
COCCn1c(=S)[nH]c2cc(C(=O)N3CCC(C(N)=O)(N4CCCCC4)CC3)ccc2c1=O,19.3,-22.8,11.1,0.18
C[C@@H](C(=O)Nc1ccc2ccccc2c1)[C@H]1C[C@]1(C)[C@H](NC(=O)c1cnccn1)c1ccccc1,.,.,7.4,-0.82
COC(=O)C1=C(C)NC2=C(C(=O)CC(C)(C)C2)C1c1cn(Cc2ccc(Br)cc2)nc1-c1ccccc1 (configuration not stated),2.0,0.6,20.6,-0.87
O=S(=O)(c1ccc(Oc2ccc(-c3nnco3)cc2)nc1)N1CCC(Cc2ccccc2)CC1,-1.5,0.9,43.3*,-0.19
COc1ccc(S(=O)(=O)NC(C(C)C)C(C)C)cc1OC,6.6,-8.6,9.3,0.64
CCC(C)NCCOCCOc1ccc(Cl)c(C)c1C (configuration not stated),.,.,2.0,-1.16
COc1ccc(-c2nc(C#N)c(NCCCn3ccnc3)o2)cc1OC,-4.5,7.0,11.8,0.05
O=C(OCCN1C(=O)c2ccccc2C1=O)c1cc(S(=O)(=O)N2CCOCC2)ccc1Cl,-2.8,3.1,74.0*,-1.23
CC1=CS/C(=C(/C#N)C(=O)N2CCOCC2)N1c1ccccc1,-2.3,4.1,3.0,-0.22
O=C1CC(N2CCOCC2)C(=O)N1Cc1ccc(N2CCCC2=O)cc1 (configuration not stated),-9.5,9.6,42.2*,0.17
CC(=O)Nc1ccc(C(=O)NCCc2ccccc2)cc1,.,.,20.0,0.63
COc1cc2c(cc1OC)-c1cc(NC3CC3)nc(=O)n1CC2,.,.,-0.1,-0.18
Cc1nc2ccccc2n1/N=C/c1cccnc1,-9.7,10.1,43.4,0.29
CCCNc1ncnc2nc[nH]c12,.,.,40.3*,1.23
COCCCNC(=O)c1cccc(C(=O)NCCCOC)c1,.,.,23.1*,0.87
CC(C)(CO)NS(=O)(=O)c1ccc2c(c1)oc(=O)c1cc(S(=O)(=O)NC(C)(C)CO)ccc12,-2.5,0.6,61.3*,0.17
Cc1cc(NC(=O)COC(=O)c2cccc(OCc3ccccc3)c2)no1,0.9,-2.5,26.6,0.35
Cc1nc2ccc(NC(=O)c3cccc(C(F)(F)F)c3)cc2o1,-3.1,2.7,60.7*,0.44
Cc1ccc(Cl)cc1N1CCN(C(=O)COc2ccc(S(=O)(=O)NC(C)C)cc2)CC1,.,.,56.2*,-0.93
SMILES,sEH act,sEH inh,Measles CPE,SDO1 yeast rescue
CCCCOc1ccc(C(=O)N/C(=C\c2cccc([N+](=O)[O-])c2)C(=O)OCc2ccco2)cc1,.,.,28.3,-0.95
Cc1noc(C)c1COC(=O)Cc1ccc(Cl)cc1,-14.8,13.1,47.9*,0.29
Cc1ccc(S(=O)(=O)NCc2ccncc2)cc1,-7.9,9.1,11.1,0.08
NC(N)=NC(N)=Nc1ccc(SC(F)(F)F)cc1,.,.,23.8*,1.47
Cc1ccccc1OCCSc1nnc(C)n1-c1ccccc1,7.7,-10.9,19.1,-0.54
COc1cc(-c2nnc(-c3ccncc3)o2)ccc1OCc1ccccc1,-9.3,9.2,90.7*,-1.38
CC1CC(=O)Nc2ccccc2N1S(=O)(=O)c1cccc(Cl)c1 (configuration not stated),.,.,39.3*,-0.14
CC1(C)CC(=O)C2=C(C1)Nc1ccccc1NC2c1ccc2c(c1)OCO2 (configuration not stated),4.3,-6.8,41.4*,-0.22
CN1CCN(c2ccc(S(=O)(=O)N3CCCCC3)cc2NC(=O)c2ccc3ccccc3c2)CC1,.,.,13.0,-0.72
C=CCn1c2ccccc2n2nc(C)c(=O)nc12,10.0,-3.9,37.7*,0.29
Cc1ccc(S(=O)(=O)N2CCC(C(=O)OC(C)C(=O)NCc3ccc4c(c3)OCO4)CC2)cc1 (configuration not stated),5.4,-6.0,8.1,0.25
CCOC(=O)c1nn(-c2ccc(C)cc2)c2nc(Nc3ccccc3)cc(=O)n12,5.3,-4.1,8.6,-0.76
O=C(c1cccc(C(=O)N2CCN(c3ccccc3F)CC2)c1)N1CCN(c2ccccc2F)CC1,.,.,5.1,1.43
